# Bioassay records: PubChem, Sanford-Burnham Center for Chemical Genomics
# TIM10 inh: TIM10 yeast growth inhibition. S. cerevisiae TIM10 strain growth, BacTiter-Glo luminescence, 24 h. inhibition, % at 10 µM. hit rate 1.4% among 330,000. AID 463195;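 active means inhibition of 40% or more at the single tested concentration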;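 further: wild-type TIM10 isogenic control strain grown at permissive 25 °C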
# tim23-1 inh: inhibits growth of tim23-1 mutant yeast; inhibition, % at 20 µM; S. cerevisiae tim23-1 growth, BacTiter-Glo luminescence, 24 h; hit rate 1.3% among 330,000; AID 463212;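 active means growth inhibition of the mutant yeast at or above 50%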;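 further: temperature-sensitive mutant grown at 25 °C; plate controls were DMSO-treated mutant yeast for no effect and medium wells lacking yeast for full effect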
# Mdm2-MdmX inh: human Mdm2/MdmX binding inhibition. inhibition, % at 8 µM. O15151+Q00987. SaOS-2 split-luciferase Mdm2/MdmX complementation, luminescence. AID 485346. hit rate 3% among 330,000;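 active means inhibition of at least 50% at 8 µM in the primary screen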
# Target sequence (O15151 whole entry, looked up): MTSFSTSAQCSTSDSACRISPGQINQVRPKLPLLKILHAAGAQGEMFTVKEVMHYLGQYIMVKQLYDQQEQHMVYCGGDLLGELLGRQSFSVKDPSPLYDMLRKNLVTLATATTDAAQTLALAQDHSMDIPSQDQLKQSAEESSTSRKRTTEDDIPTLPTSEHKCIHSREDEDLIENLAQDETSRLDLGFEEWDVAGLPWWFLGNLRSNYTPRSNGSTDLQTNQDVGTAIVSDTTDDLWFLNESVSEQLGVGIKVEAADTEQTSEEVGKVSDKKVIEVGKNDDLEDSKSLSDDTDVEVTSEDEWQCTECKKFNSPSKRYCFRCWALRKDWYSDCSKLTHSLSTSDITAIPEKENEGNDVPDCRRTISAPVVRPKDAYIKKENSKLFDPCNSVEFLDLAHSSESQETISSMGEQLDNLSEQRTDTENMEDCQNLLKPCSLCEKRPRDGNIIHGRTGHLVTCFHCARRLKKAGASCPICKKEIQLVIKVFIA
# Target sequence (Q00987 whole entry, looked up): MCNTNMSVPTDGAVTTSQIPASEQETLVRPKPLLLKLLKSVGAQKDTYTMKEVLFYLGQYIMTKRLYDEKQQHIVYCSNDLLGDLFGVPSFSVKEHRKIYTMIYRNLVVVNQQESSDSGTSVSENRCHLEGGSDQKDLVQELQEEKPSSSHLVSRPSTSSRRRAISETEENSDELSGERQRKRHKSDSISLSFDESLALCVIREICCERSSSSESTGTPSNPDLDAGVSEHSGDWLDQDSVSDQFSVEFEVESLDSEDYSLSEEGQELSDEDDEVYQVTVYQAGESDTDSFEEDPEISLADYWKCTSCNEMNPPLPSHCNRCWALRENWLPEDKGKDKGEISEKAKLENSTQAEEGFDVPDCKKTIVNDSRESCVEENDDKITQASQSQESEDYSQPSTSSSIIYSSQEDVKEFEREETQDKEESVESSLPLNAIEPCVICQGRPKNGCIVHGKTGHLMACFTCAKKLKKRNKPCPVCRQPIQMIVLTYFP
# MPTP block: inhibitors of mitochondrial permeability transition pore; hit rate 1.4% among 360,000; isolated mouse mitochondria, Ca2+ swelling absorbance, 30 min; inhibition, % at 10 µM;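 active means inhibition of 50% or more, scaled per plate between neutral and stimulator controls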;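 further: 0% = DMSO wells given calcium and 100% = 1 mM EGTA wells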
# tim10-1 inh: inhibits growth of tim10-1 mutant yeast; S. cerevisiae tim10-1 ts strain growth, BacTiter-Glo, 24 h; inhibition, % at 20 µM; hit rate 2.2% among 330,000; AID 463190;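 active means inhibition of at least 40%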;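 further: mutant grown at 25 °C; 0% = DMSO wells with yeast and 100% = wells holding no yeast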
# tim10-1 confirm: confirmation of tim10-1 mutant yeast growth inhibitors | shares compounds with tim10-1 inh | S. cerevisiae tim10-1 ts strain growth, BacTiter-Glo, 24 h | inhibition, % at 20 µM | hit rate 56% among 7,400 | AID 463213;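 active means inhibition of yeast growth at or above a set limit in either of two repeat tests at 20 µM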;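 further: tim10-1 mutant grown at permissive 25 °C to find synthetic lethal compounds; 0% = DMSO yeast wells and 100% = medium wells without yeast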
# tim10 confirm: TIM10 yeast growth inhibition, confirmed; shares compounds with TIM10 inh; S. cerevisiae tim10 strain growth, BacTiter-Glo luminescence, 24 h; inhibition, % at 10 µM; hit rate 63% among 4,600; AID 463215;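 active means inhibition of yeast growth at or above a set limit in either of two replicates at 10 µM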;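 further: this counterscreen used the strain with wild-type TIM10; 0% = yeast with DMSO and 100% = medium wells lacking yeast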
# tim23-1 confirm: confirmation of tim23-1 mutant yeast growth inhibitors. shares compounds with tim23-1 inh. S. cerevisiae tim23-1 growth, BacTiter-Glo luminescence, 24 h. inhibition, % at 20 µM. hit rate 83% among 4,400. AID 463218;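 active means inhibition above about 39% in either of two replicate wells at 20 µM, limit read from the data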;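 further: temperature-sensitive tim23-1 mutant grown at 25 °C; 0% = DMSO wells with yeast and 100% = medium wells without yeast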
# An asterisk follows results filed as active; nt = no result shown. Compounds with a hit are over-represented: about 6.3% of the library has one in this group of screens.
SMILES,TIM10 inh,tim23-1 inh,Mdm2-MdmX inh,MPTP block,tim10-1 inh,tim10-1 confirm,tim10 confirm,tim23-1 confirm
CC(=O)Nc1ccc(/C=C(\C#N)C(=O)NC2CCCCC2)cc1,49*,66*,9,0,46*,48*,56*,62*
CC1=C(CC(=O)c2ccccc2)C(=O)c2ccccc2C1=O,33,64*,44,5,48*,42*,nt,69*
CCOc1ccc2c(c1)c(C(C)=O)c(C)n2-c1ccccc1,31,22,20,-4,33,nt,nt,nt
O=C(NC1CCCCCC1)c1c2c(nc3ccccc13)CCN(Cc1ccccc1)C2,21,17,6,7,14,nt,nt,nt
CC(C)Cn1c2c(c(O)c(C(=O)Nc3ncccc3O)c1=O)CCCC2,50*,55*,38,3,40*,43*,57*,61*
CCOc1ccc2c(c1)-c1c(ssc1=S)C(C)(C)N2,37,52*,45,4,48*,40*,nt,56*
O=C(C[C@H]1C/C=C\C[C@@H](Cc2ccc(F)cc2)C(=O)OC[C@H]2CCCN2C1=O)NCCO,0,2,7,0,-14,nt,nt,nt
Cc1ccc(-c2cn(-c3ccccc3)c(=S)[nH]2)cc1C,48*,52*,-118,0,47*,21,42*,49*
COc1ccc(NC(=O)CCS(=O)(=O)c2ccc(Cl)cc2)cc1,2,9,-38,0,21,nt,nt,nt
O=[N+]([O-])c1cc(Cl)c2cccnc2c1O,7,-38,46,-5,10,nt,nt,nt
Cc1cc(C(=O)N/N=C/C=C/c2ccccc2[N+](=O)[O-])c(C)o1,56*,55*,-22,-1,45*,44*,41*,57*
Cc1ccc(N=N/C(=C\O)C(=O)c2ccc(Cl)cc2)cc1,36,60*,41,1,48*,42*,nt,63*
O=C(OCCO)c1c(-c2ccccc2)oc2c1C(OCCO)CCC2 (stereo unspecified),nt,nt,nt,-1,nt,nt,nt,nt
CN(C)/C=C(\C#N)c1nc2ccccc2[nH]1,8,13,-24,0,-17,nt,nt,nt
CC1CCN(c2nnc(-c3ccccc3)c3ccccc23)CC1,12,69*,20,-2,41*,0,nt,34
N#Cc1c(NC(=O)CSc2ncn[nH]2)sc2c1CCCCC2,29,22,48,6,29,nt,nt,nt
Cc1cccc(Cc2cnc(NC(=O)C3=NCCN3)s2)c1,-4,-6,20,0,21,nt,nt,nt
O=Nc1ccc(NO)c2ccccc12,nt,nt,nt,0,nt,nt,nt,nt
COc1ccc(-c2cc3nc(C)cc(N)n3n2)cc1,47*,54*,-120,0,62*,44*,14,64*
CCNC(=O)C1(C)CCN(C(=O)CCc2ccccc2)C1 (stereo unspecified),nt,nt,nt,1,nt,nt,nt,nt
Cc1nc(C(F)(F)F)ccc1C(=O)N1CCC(C)(C(=O)O)C1 (stereo unspecified),nt,nt,nt,0,nt,nt,nt,nt
O=C(CCC(=O)Nc1ccc(Cl)cc1Cl)N/N=C/c1ccc([N+](=O)[O-])o1,45*,92*,8,2,64*,43*,51*,88*
Cc1ccc(Cc2c(-c3ccccc3)nc3c(Cl)cc(C(F)(F)F)cn23)cc1,nt,nt,nt,2,nt,nt,nt,nt
FC(F)(F)c1cccc(Oc2nc(-c3ccccc3)nnc2C(F)(F)F)c1,46*,55*,7,1,54*,48*,38*,46*
COC(=O)C1=C(C)NC(=S)NC1c1ccc(-c2cccc(Cl)c2)o1 (stereo unspecified),53*,52*,15,33,50*,39*,1,49*
SMILES,TIM10 inh,tim23-1 inh,Mdm2-MdmX inh,MPTP block,tim10-1 inh,tim10-1 confirm,tim10 confirm,tim23-1 confirm
COc1ccc(/C=C/C=C2\N=C(SC)SC2=O)cc1,57*,72*,26,1,51*,38*,-2,22
CCOC(=O)[C@]12CCC=C1N(Cc1cccc3ccccc13)C(=O)[C@H](CC(=O)N1CCOCC1)C2,nt,nt,nt,0,nt,nt,nt,nt
O=[N+]([O-])c1cccc(NC(=S)N2CCc3ccccc32)c1,25,51*,8,1,43*,32*,nt,49*
O=c1oc(-c2ccco2)nc2sc3c(c12)CCCC3,47*,54*,-7,2,46*,31*,43*,42*
CCNC(=S)N/N=C/c1ccco1,11,-2,-15,-2,5,nt,nt,nt
CC1CCCN(S(=O)(=O)c2ccc(C(=O)Nc3nnc(C4CC4)o3)cc2)C1 (stereo unspecified),29,53*,31,0,46*,19,nt,34
Cc1ccc2nc(Cl)c(/C=C/C(=O)c3ccco3)cc2c1,51*,64*,-38,4,44*,28,52*,50*
CCC(=O)Oc1oc(-c2ccccc2)nc1C=Nc1ccccc1OC,40,53*,-2,1,50*,36*,nt,70*
Cc1ccccc1OCC(=O)NC(=S)Nc1cccc2cc(O)ccc12,25,63*,17,3,57*,55*,nt,49*
NNc1nc(-c2ccccc2Cl)c2cc(Br)ccc2n1,41*,57*,38,0,49*,37*,30*,43*
COc1cccc(C(C(=O)NC2CCCC2)N2CCN(c3cc(C)ccc3C)CC2)c1OC (stereo unspecified),nt,nt,nt,0,nt,nt,nt,nt
COc1ccc(S(=O)(=O)CC(=O)c2cc3cc(Br)ccc3oc2=O)cc1,30,72*,13,-2,62*,50*,nt,85*
O=C(NCc1ccco1)Nc1ccc(Br)cc1,-12,0,-6,0,-7,nt,nt,nt
N#Cc1ccc(C(=O)N(Cc2ccco2)c2c(N)n(Cc3ccccc3)c(=O)[nH]c2=O)cc1,10,39,-4,-2,13,nt,nt,nt
O=C(OCc1nnc(-c2ccccc2)o1)c1ccc([N+](=O)[O-])o1,-36,80*,14,0,78*,59*,nt,84*
CCOC(=O)c1[nH]cnc1C(=O)Nc1ccc([N+](=O)[O-])cc1,21,18,10,0,26,nt,nt,nt
O=c1[nH][nH]c(-c2ccccc2O)c1C(C[N+](=O)[O-])c1cccc(Cl)c1 (stereo unspecified),48*,56*,30,1,44*,44*,-8,55*
O=C(NCc1ccccc1F)c1cccs1,-29,0,-5,-3,8,nt,nt,nt
CCCCNC(=O)C1C(c2ccc(C(F)(F)F)cc2)=Nc2ccccc2N1C(=O)C1CCN(C(C)=O)CC1 (stereo unspecified),nt,nt,nt,0,nt,nt,nt,nt
O=c1c2c(nc3c(-c4ccccc4)c[nH]n13)CCC2,9,9,-2,0,19,nt,nt,nt
CN(C)/C=C/C(=O)c1ccc(Br)s1,-13,28,-10,1,7,nt,nt,nt
CCc1nc2ccc(C(=O)NCC3CCCCC3)cn2c1N(C)C(=O)c1cccc(OC)c1,nt,nt,nt,2,nt,nt,nt,nt
